Screening results from PubChem BioAssay.
TGFb inhibitor: TGF-b pathway inhibition; HepG2 CAGA-GFP TGF-b/SMAD3 reporter, GFP fluorescence, 18 h; TGF-beta stimulated, 500 pg/mL final; Potency, µM (series often up to 46.1 µM), most hits filed as inhibitors; 410,000 compounds, 1.2% hits; AID 588855; further: nearly all actives have a fitted effect of over 65% in size
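HEPG2 CAGA-GFP, 1000 cells/well; 2 h settle, 37 C; cpd via pin tool; TGF-b 500 pg/mL final; 18 h, 37 C; GFP imaging ex488/em500-530; %Activity normalised to -TGF-b and +DMSO controls; CRC fit, curve class.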
HepG2 tox: kills HepG2 cells in TGF-b inhibitor counter-screen. 410,000 compounds, 0.76% hits. HepG2 CAGA-GFP viability, ATP luminescence, 18 h. Potency, µM (top dose mostly 46.1 µM), usual class: cytotoxic
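HepG2 CAGA-GFP cells (1000/well, DMEM with 1% FBS) received compound, then TGF-beta at 500 pg/mL final, and were incubated 18 hours at 37 degrees C. Viability was read by CellTiter-Glo luminescence. Media-only wells were set as complete cell-killing and DMSO as no toxicity.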
DT40 TDP1 no CPT: qHTS for Inhibitors of human tyrosyl-DNA phosphodiesterase 1 (TDP1): qHTS in cells in absence of CPT. DT40 Tdp1-/- hTDP1 cells, no CPT, ATP luminescence, 48 h. Potency, µM (top dose mostly 46.2 µM), usual class: inhibitors. 420,000 compounds, 15% hits; further: nearly all actives have a fitted effect of over 55% in size
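Cells were dispensed at 400 per well, compounds added by pin tool, plates incubated ≥48 hr at 37 °C, then CellTiter-Glo added for 30 min at room temperature before luminescence reading. Line: DT40 Tdp1-/- complemented with hTDP1; camptothecin omitted.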
S-ASM inh: blocks human secretory acid sphingomyelinase | P17405 | placental ASM, HMU-PC fluorogenic substrate, 60 min | Potency, µM (highest dose often 57.5 µM), hits mostly inhibitors | 340,000 compounds, 0.006% hits
Target sequence (P17405 47-631 limits assumed): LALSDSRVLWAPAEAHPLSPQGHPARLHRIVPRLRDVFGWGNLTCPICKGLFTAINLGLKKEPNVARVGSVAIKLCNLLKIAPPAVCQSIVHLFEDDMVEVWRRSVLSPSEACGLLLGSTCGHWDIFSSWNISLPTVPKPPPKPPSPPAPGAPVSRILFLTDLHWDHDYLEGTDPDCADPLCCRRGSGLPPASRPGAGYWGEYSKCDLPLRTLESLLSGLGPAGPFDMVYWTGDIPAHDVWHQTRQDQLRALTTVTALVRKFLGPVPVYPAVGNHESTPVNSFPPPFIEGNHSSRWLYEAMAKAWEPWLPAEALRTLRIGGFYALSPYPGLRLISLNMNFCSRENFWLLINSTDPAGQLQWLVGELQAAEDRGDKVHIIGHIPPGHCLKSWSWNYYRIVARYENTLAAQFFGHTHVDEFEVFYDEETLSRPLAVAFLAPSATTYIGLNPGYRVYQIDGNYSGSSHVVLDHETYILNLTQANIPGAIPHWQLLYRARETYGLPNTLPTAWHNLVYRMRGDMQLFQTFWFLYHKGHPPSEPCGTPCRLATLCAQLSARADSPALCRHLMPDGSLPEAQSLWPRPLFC
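HMU-PC0 cleavage (9 uM final) by human placental ASM, 60 min at 37 °C following 10 min compound exposure at RT; stopped at pH 10, fluorescence Ex 386/Em 447 nm.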
IL1B secr inh: inhibitors of inflammasome signaling (IL-1 beta secretion); 360,000 compounds, 4.7% hits; AID 743279; activity change, % at 57.5 µM; THP-1 LPS/ATP IL-1B secretion, AlphaLISA, 16 h; stronger effect = lower value; in the data active means activity change below about -50%; inconclusive means mostly about -30% to -49%
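Secreted IL-1B measured by AlphaLISA bead assay after 16 h compound exposure of THP-1 cells; compounds (final up to 57.5 uM) added 1 h before LPS (250 ng/mL) and ATP (1.25 mM) stimulation; lower signal means less secretion.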
DT40 TDP1 CPT: growth inhibition of DT40 Tdp1-/-;hTDP1 cells with camptothecin (screen for TDP1 inhibitors). chicken DT40 Tdp1-/-;hTDP1 cells + 20 nM CPT, ATP luminescence, 48 h. Potency, µM (highest dose often 46.2 µM), most hits filed as inhibitors. 420,000 compounds, 12% hits. AID 686979; further: nearly all actives have a fitted effect of over 55% in size
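Cell growth measured by CellTiter-Glo luminescence after a minimum 48 h, 37 C compound exposure with 20 nM CPT in Tdp1-knockout DT40 cells stably expressing hTDP1, seeded 400/well; qHTS titration format.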
Each line names hits and unclear results; the compound was inactive in the other large screens. The list is not random: actives were taken first. Their share in the collection is about 19%. Unless noted, the call rests on the fitted dose curve; in most records, active means well fitted curve in the direction sought with a large enough effect; inconclusive means small, poorly fitted or top-dose-only effect, or another doubt; inactive means no such curve, though single readings can be large; an effect the other way counts as inactive or inconclusive.

CCCOc1ccc(/C=C/C(=O)Nc2ccc([N+](=O)[O-])cc2)cc1	DT40 TDP1 no CPT 20.6µM, IL1B secr inh -86.5, DT40 TDP1 CPT 18.4µM
Cc1ccc(NC(=O)C(NS(=O)(=O)c2ccc3c(c2)CCC(=O)N3)c2ccccc2)cc1C (stereo unspecified)	TGFb inhibitor inconclusive, DT40 TDP1 no CPT 13µM, DT40 TDP1 CPT inconclusive (no result: S-ASM inh, IL1B secr inh)
O=C1C2C(c3ccccc3)CC=CC2[C@H](c2ccc3ccccc3c2)N1Cc1ccccc1 (stereo partly specified)	DT40 TDP1 no CPT 23.1µM, DT40 TDP1 CPT 20.6µM
N#Cc1ccccc1S(=O)(=O)N1CCN(c2nc(-c3cccnc3)nc3ccccc23)CC1	DT40 TDP1 no CPT inconclusive, DT40 TDP1 CPT inconclusive (no result: S-ASM inh)
O=C(NCC1CCCO1)c1ccccc1 (stereo unspecified)	none
CCCCOc1ccc(C(=O)N(Cc2ccco2)C2CCS(=O)(=O)C2)cc1 (stereo unspecified)	DT40 TDP1 CPT inconclusive
O=C(C[C@H]1C[C@H](C(=O)N2CCOCC2)[C@@]2(CCC3CCCC3)c3[nH]c4cc(-c5ccco5)ccc4c3CCN2C1=O)NCCN1CCOCC1	TGFb inhibitor inconclusive, DT40 TDP1 no CPT inconclusive, DT40 TDP1 CPT 23µM
COc1cccc(NC(=O)c2cccc(NC(=O)c3ccco3)c2)c1	DT40 TDP1 no CPT inconclusive (no result: S-ASM inh)
CCC(c1nnnn1-c1ccc2c(c1)OCCO2)N1CCN(c2ccccc2)CC1 (stereo unspecified)	DT40 TDP1 no CPT inconclusive, DT40 TDP1 CPT inconclusive (no result: TGFb inhibitor, HepG2 tox, S-ASM inh)
Clc1ccc(N(CC2CO2)CC2CO2)cc1 (stereo unspecified)	DT40 TDP1 no CPT 0.65µM, DT40 TDP1 CPT 0.46µM
COc1ccc(N2CCN(C(=O)c3cc4c(C)nc5ccccc5c4o3)CC2)cc1	DT40 TDP1 no CPT 9.2µM, DT40 TDP1 CPT 16µM
CCOc1ccc(NCc2nnc(SCc3ccc(Cl)cc3)n2-c2ccccc2)cc1	TGFb inhibitor inconclusive, DT40 TDP1 no CPT 29µM, IL1B secr inh inconclusive, DT40 TDP1 CPT inconclusive
CCN(CC)CCCNc1ncnc2c1cnn2-c1ccc(C)c(C)c1	DT40 TDP1 no CPT 16µM, DT40 TDP1 CPT inconclusive (no result: S-ASM inh, IL1B secr inh)
COc1ccc(CN2C(=O)C(C)Oc3ccccc32)cc1 (stereo unspecified)	DT40 TDP1 no CPT inconclusive
O=C(COc1cccc2cccnc12)Nc1cccc(S(=O)(=O)N2CCCC2)c1	DT40 TDP1 no CPT inconclusive, DT40 TDP1 CPT inconclusive
COc1ccc(C)cc1Nc1n[n+](-c2ccccc2)c(-c2ccc(SC)cc2)s1	DT40 TDP1 no CPT 15µM, DT40 TDP1 CPT 18µM
COc1ccc(NC(=O)c2ccc3ncsc3c2)c2ccccc12	none
Cc1ccc(-n2ncc3c(NCCCN4CCOCC4)ncnc32)cc1C	DT40 TDP1 no CPT 23µM, DT40 TDP1 CPT inconclusive (no result: S-ASM inh, IL1B secr inh)
CCN(Cc1ccncc1)C(=O)c1cc(COc2ccc(C)c(C)c2)on1	DT40 TDP1 no CPT inconclusive, IL1B secr inh -53
CCOC(=O)C1=C(CNCc2ccc(C)cc2)NC(=O)NC1c1cc(C)ccc1C (stereo unspecified)	TGFb inhibitor inconclusive, DT40 TDP1 no CPT inconclusive, DT40 TDP1 CPT 20µM
Cc1ccc(C(=O)N/N=C/c2c(O)ccc3ccccc23)cn1	TGFb inhibitor inconclusive, DT40 TDP1 no CPT 2.9µM, DT40 TDP1 CPT 3.3µM
O=S1(=O)CC(N2CCCCC2)CN1Cc1ccc(F)cc1 (stereo unspecified)	none (no result: S-ASM inh)
Cn1cc(/C=C2/SC(=O)N(c3ccccc3)C2=O)c2ccccc21	none
Cc1ccc2[nH]c3c(=O)n(CC(=O)N(C)Cc4ccccc4)ncc3c2c1	DT40 TDP1 no CPT inconclusive (no result: S-ASM inh, IL1B secr inh)
Cc1cc(C)c(C#N)c(SCC(=O)C2CC2)n1	DT40 TDP1 no CPT inconclusive
Cc1ccc(Cn2cc(CCC(=O)NC3CCC(C)CC3)c3ccccc32)cc1 (stereo unspecified)	TGFb inhibitor inconclusive, DT40 TDP1 no CPT 13µM, DT40 TDP1 CPT inconclusive (no result: S-ASM inh, IL1B secr inh)
CCN(C(=O)COc1cc(=O)n(CC)c2ccccc12)c1cccc(Cl)c1	DT40 TDP1 no CPT inconclusive, DT40 TDP1 CPT 15µM
COC(=O)C1CCCCN1C(=O)c1cc(COc2cccc3cccnc23)on1 (stereo unspecified)	none
COc1ccccc1NC(=O)C1CCCCN1S(=O)(=O)c1ccc(F)cc1 (stereo unspecified)	DT40 TDP1 no CPT inconclusive
O=C1OC(c2ccccc2)=C/C1=C\N1CCOCC1	DT40 TDP1 no CPT inconclusive, DT40 TDP1 CPT 23.1µM
Cc1ccc(CNC(=O)Cn2c(=O)n(-c3ccccc3)c(=O)c3c2c2cc(C)ccc2n3C)cc1	TGFb inhibitor inconclusive (no result: S-ASM inh, IL1B secr inh)
FC(F)(F)c1ccc(-n2cnc3ccccc32)nc1	none
CC(C)c1ccc(C(=O)N(c2ccccn2)C(C)c2ccco2)cc1 (stereo unspecified)	DT40 TDP1 no CPT 23.1µM, DT40 TDP1 CPT inconclusive
Cn1c(=N)n(CC(=O)c2ccc(Br)cc2)c2ccccc21	DT40 TDP1 no CPT 18µM, DT40 TDP1 CPT 21µM (no result: IL1B secr inh)
CCc1ccc(S(=O)(=O)Nc2ccc(-c3ccc4nnc(C)n4n3)cc2)s1	DT40 TDP1 no CPT inconclusive, DT40 TDP1 CPT inconclusive
N#Cc1cc2c(nc1SCC(=O)Nc1sc3c(c1C#N)CCC3)CCCC2	DT40 TDP1 no CPT 12µM, IL1B secr inh -60, DT40 TDP1 CPT inconclusive
O=S(=O)(c1ccc2ccccc2c1)N1CCC(c2nc(-c3ccncc3)no2)CC1	TGFb inhibitor inconclusive, DT40 TDP1 no CPT 9.2µM, DT40 TDP1 CPT 16µM
Cc1ccc(NC(=O)C2CC3CCC2C3)c(Br)c1 (stereo unspecified)	none
CC1=C(c2ccc(C(C)C)cc2)S(=O)(=O)N=C1N1CCC(C(=O)NCCc2ccco2)CC1	DT40 TDP1 no CPT inconclusive, DT40 TDP1 CPT 23µM (no result: S-ASM inh, IL1B secr inh)
O=C(COc1ccccc1Cl)Nc1nc2c(s1)CCCC2	DT40 TDP1 no CPT 10.3µM, DT40 TDP1 CPT 8.2µM (no result: S-ASM inh, IL1B secr inh)
